{"source": "PubChem BioAssay AID618", "about": "(Sanford-Burnham Center for Chemical Genomics, 2007)", "note": "In all, about 87,000 compounds went through this assay and about 540 (0.62%) were called active. The rule behind the calls is not given here. Many of the other results were omitted from the sample, so actives are more common in it than they were. Measured potencies and affinities stand elsewhere.", "data": [{"experiment": "MT1-MMP gene expression reporter suppression – cell-based, luciferase reporter, luminescence (AID 618);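 note: actives suppress MT1-MMP promoter-driven transcription so potencies describe inhibitors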", "conditions": "MT1-MMP promoter luciferase reporter cells", "values": [{"compound": "Cn1c(-c2ccccc2)cnc1SCC(N)=O", "outcome": "inactive"}, {"compound": "CC(=O)C1=C(O)C(=O)N(Cc2ccccc2)C1c1cccs1", "note": "(configuration not stated)", "outcome": "inactive"}, {"compound": "O=C(Cn1nc(-c2ccc(Cl)cc2)c2ccccc2c1=O)NCC1CCCO1", "note": "(configuration not stated)", "outcome": "inactive"}, {"compound": "COc1cc(-c2nc3ccccc3s2)ccc1O", "outcome": "inactive"}, {"compound": "O=C(CCC(=O)c1cccs1)NC(c1ccccc1)c1ccccc1", "outcome": "inactive"}, {"compound": "O=C(O)c1cccc(-c2nnn(Cc3ccccc3)n2)c1", "outcome": "inactive"}, {"compound": "Cc1ccc(C(=O)NNC(=O)Cc2ccccc2)cc1", "outcome": "inactive"}, {"compound": "CCCCNc1ncnc2c1cnn2-c1ccccc1", "outcome": "inactive"}, {"compound": "Cc1cccc(NC(=O)COC(=O)CNC(=O)C2CCCCC2)c1", "outcome": "inactive"}, {"compound": "Clc1ccc(-n2ncc3c(N4CCCC4)ncnc32)cc1", "outcome": "inactive"}, {"compound": "O=c1cc(CO)oc(CN2CCN(c3ccccc3F)CC2)c1O", "outcome": "inactive"}, {"compound": "Cc1c(C(=O)OCC2CCCO2)[nH]c2c1C(=O)CC(c1ccco1)C2", "note": "(configuration not stated)", "outcome": "inactive"}, {"compound": "CCCSc1nc(C)c(-c2csc(C(C#N)=C3CCCC3)n2)cc1C#N", "outcome": "inactive"}, {"compound": "NC(=O)c1ccccc1N/C=C/C(=O)c1ccccc1", "outcome": "active"}, {"compound": "CN(C)c1nc(N)nc(-c2cccnc2)n1", "outcome": "inactive"}, {"compound": "c1ccc(-c2ccccn2)nc1", "outcome": "inactive"}, {"compound": "O=C(N1CCOCC1)N1CCN(c2ccccn2)CC1", "outcome": "inactive"}, {"compound": "Cc1nc(-c2ccccc2)cs1", "outcome": "inactive"}, {"compound": "Cc1ccc(CNC(=O)[C@H]2C[C@@H]2[C@H](NP(=O)(c2ccccc2)c2ccccc2)c2ccccc2)o1", "outcome": "inactive"}, {"compound": "Cc1ccc(OCC(=O)Nc2cccc(O)c2)cc1C", "outcome": "inactive"}, {"compound": "O=C(Cc1ccccc1)Nc1nc2ccccc2[nH]1", "outcome": "inactive"}, {"compound": "COc1cc(C(=O)N2CCN(C(=O)c3ccccc3)CC2)cc(OC)c1OC", "outcome": "inactive"}, {"compound": "CCOC(=O)c1cnc(C(C)(C)C)[nH]c1=O", "outcome": "inactive"}, {"compound": "Cc1ccc(C(=O)c2nocc2C(=O)c2cccs2)cc1", "outcome": "inactive"}, {"compound": "Cc1ccc(C)c(-c2nc3cc(N)ccc3o2)c1", "outcome": "inactive"}, {"compound": "CCCC(=O)Nc1nnc(-c2cccc(OCC)c2)s1", "outcome": "inactive"}, {"compound": "COc1ccc(-c2noc(CCC(=O)Nc3nc4ccccc4s3)n2)cc1", "outcome": "inactive"}, {"compound": "O=C(NC1CCCCC1)N(CCN1CCOCC1)Cc1cc2cc3c(cc2[nH]c1=O)OCCO3", "outcome": "inactive"}, {"compound": "CC(C)(C)NS(=O)(=O)c1ccc(CCC(=O)NCc2cccnc2)cc1", "outcome": "inactive"}, {"compound": "CCOC(=O)c1[nH]c2ccc(F)cc2c1NC(=O)C1=COCCO1", "outcome": "inactive"}, {"compound": "CSc1cc(-c2ccccc2)n(Cc2ccccc2Cl)c(=O)c1C#N", "outcome": "active"}, {"compound": "Fc1ccc2[nH]c3c(N4CCN(c5ccccc5)CC4)ncnc3c2c1", "outcome": "inactive"}, {"compound": "Cc1[nH]nc2c1C(C1CC=CCC1)C(C#N)=C(N)O2", "note": "(configuration not stated)", "outcome": "active"}, {"compound": "CC(CN1CCOCC1)C(=O)c1ccccc1", "note": "(configuration not stated)", "outcome": "inactive"}, {"compound": "CCCCOc1ccc(C(=O)Nc2cccc(C)n2)cc1", "outcome": "inactive"}, {"compound": "CCOC(=O)CCn1c(=O)c2c(nc(Br)n2Cc2ccccc2)n(C)c1=O", "outcome": "inactive"}, {"compound": "Cc1ccc(-n2c(C)cc(/C=c3/sc4nc5ccccc5n4c3=O)c2C)cc1", "outcome": "inactive"}, {"compound": "CC(C)Nc1ncnc2c1cnn2-c1ccccc1", "outcome": "inactive"}, {"compound": "CCC(=O)Nc1ccc2oc(-c3ccccc3Br)nc2c1", "outcome": "inactive"}, {"compound": "CCOC(=O)Nc1cccc(Nc2ccccc2)c1", "outcome": "inactive"}, {"compound": "CCN(CC)CCCNC(=O)c1sc2nc(-c3ccc(F)cc3)cn2c1C", "outcome": "inactive"}, {"compound": "O=C(CSCc1c(Cl)cccc1Cl)Nc1nccs1", "outcome": "inactive"}, {"compound": "CCN(Cc1ccccc1)S(=O)(=O)c1nc2nc(C)c(C)c(C)n2n1", "outcome": "inactive"}, {"compound": "O=C(Nc1cnccn1)c1ccncc1", "outcome": "inactive"}, {"compound": "COc1ccc(Nc2cc(C)nc(-n3nc(C)cc3C)n2)cc1", "outcome": "active"}, {"compound": "Cc1cc(SCc2cc(=O)[nH]c3ccccc23)nc2ccccc12", "outcome": "inactive"}, {"compound": "O=C(NCc1ccccc1)C(c1cccnc1)N(Cc1ccco1)C(=O)c1ccccn1", "note": "(configuration not stated)", "outcome": "inactive"}, {"compound": "COc1ccccc1C1/C(=C(/O)c2ccc(Cl)cc2)C(=O)C(=O)N1CCN1CCOCC1", "note": "(configuration not stated)", "outcome": "inactive"}, {"compound": "Cc1ccc2c(c1)C(N1CCCC1=O)CC(c1ccco1)N2", "note": "(configuration not stated)", "outcome": "active"}, {"compound": "O=C(CN1CCOCC1)Nc1c2c(nc3ccccc13)N(Cc1ccccc1)CC2", "outcome": "inactive"}, {"compound": "CC1=C(C)/C(=N\\OS(=O)(=O)c2ccccc2)C=CC1=O", "outcome": "inactive"}, {"compound": "CCc1nnc(NC(=O)CN2C(=O)c3ccccc3S2(=O)=O)s1", "outcome": "inactive"}, {"compound": "CCc1ccc2[nH]c(=O)c(C(c3nnnn3Cc3ccccc3)N3CCOCC3)cc2c1", "note": "(configuration not stated)", "outcome": "inactive"}, {"compound": "CCOc1ccccc1N1CCN(C(=O)C2c3ccccc3Oc3ccccc32)CC1", "outcome": "inactive"}, {"compound": "Nc1nonc1C(=O)NCCNCc1cc(Br)ccc1OCc1ccc(F)cc1", "outcome": "inactive"}, {"compound": "O=C(COc1c(F)c(F)c(C(F)(F)F)c(F)c1F)Nc1ccc(N2CCOCC2)c(Cl)c1", "outcome": "inactive"}, {"compound": "N#CC1=C(N)Oc2cc(O)ccc2C1c1ccccc1", "note": "(configuration not stated)", "outcome": "inactive"}, {"compound": "Cc1ccc2nc(N/N=C\\c3ccc([N+](=O)[O-])o3)nc(-c3ccccc3)c2c1", "outcome": "inactive"}, {"compound": "O=C1CCC([N+](=O)[O-])C(c2ccccc2Cl)N1", "note": "(configuration not stated)", "outcome": "inactive"}, {"compound": "COc1ccc(S(=O)(=O)N2C3CCC2CC(NC(=O)NC2CCCCC2)C3)cc1", "note": "(configuration not stated)", "outcome": "inactive"}, {"compound": "Clc1ccccc1OCc1nc(-c2ccncc2)no1", "outcome": "inactive"}, {"compound": "CCOc1cccc(CNn2cnnc2)c1OCc1ccccc1", "outcome": "inactive"}]}]}
